Test [1] concerns Plasmodium falciparum Sir2 (PF13_0152, Sir2A). Put plainly: Plasmodium falciparum Sir2A binding compounds – biochemical, small-molecule microarray, 635 nm fluorescence, primary screen (AID 1098).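 Also: score merges spot fluorescence intensity with its signal-to-noise ratio.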 The settings on record: fluorescence 635 nm, higher = more signal.
Test [2] can be described thus: probe aDKK1 binding to arrayed compounds – biochemical, biotinylated probe, 635/667 nm fluorescence, primary screen (AID 1099).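 Also: score merges 667nm spot fluorescence with signal to noise across triplicate slides; reference of the scale not given here.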 The settings on record: small-molecule microarray, higher = more signal.
Test [3] in a line: probe aCHRDL2 binding to arrayed compounds – biochemical, biotinylated probe, 635/667 nm fluorescence, primary screen (AID 1100). As to conditions: small-molecule microarray, higher = more signal.
Test [4] in a line: change in splice reporter luminescence, either direction, cell-based, HEK293, spliceosome inhibition project, primary screen (AID 1101).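 Also: HEK293 cells carrying a splicing-competent luciferase reporter gene; test concentration not given here.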 The settings on record: HEK293 splicing luciferase reporter, 24 h, higher = more signal, called active from +8 up or from −8 down. A general note: In a reporter assay the amount or activity of a reporter protein is the signal.
Test [5] concerns the target Fibroblast growth factor 10 (Homo sapiens) (UniProt O15520). The test is described as follows: compounds binding fibroblast growth factor 10 – biochemical, small-molecule microarray, 635 nm fluorescence, primary screen (AID 1102). As to conditions: FGF10 binding, fluorescence 635 nm, higher = more signal.
The subject of test [6] is glycogen synthase kinase-3 (GSK3A per assay name; protocol says GSK3B). The test is described as follows: compounds binding glycogen synthase kinase-3 – biochemical, small-molecule microarray, 635 nm fluorescence, GSK3A, primary screen (AID 1103). Also: the record names both GSK3A and GSK3B. As to conditions: fluorescence 635 nm, higher = more signal.
Test [7] has as its target Epidermal growth factor receptor (Homo sapiens) (UniProt P00533). Put plainly: compounds binding epidermal growth factor receptor – biochemical, small-molecule microarray, 635 nm fluorescence, primary screen (AID 1104).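 Also: score merges 667 nm emission intensity with spot signal to noise over triplicate slides.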 As to conditions: EGFR binding, higher = more signal.
For test [8], the target named is Follistatin-related protein 3 (Homo sapiens) (UniProt O95633). The test is described as follows: compounds binding follistatin-related protein 3 – biochemical, small-molecule microarray, 635 nm fluorescence, primary screen (AID 1105).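 Also: score merges emission near 667 nm and signal to noise per printed spot across three slides.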 The settings on record: FSTL3 binding, higher = more signal.
Follistatin-related protein 3 (Homo sapiens), sequence (O95633 whole entry, looked up): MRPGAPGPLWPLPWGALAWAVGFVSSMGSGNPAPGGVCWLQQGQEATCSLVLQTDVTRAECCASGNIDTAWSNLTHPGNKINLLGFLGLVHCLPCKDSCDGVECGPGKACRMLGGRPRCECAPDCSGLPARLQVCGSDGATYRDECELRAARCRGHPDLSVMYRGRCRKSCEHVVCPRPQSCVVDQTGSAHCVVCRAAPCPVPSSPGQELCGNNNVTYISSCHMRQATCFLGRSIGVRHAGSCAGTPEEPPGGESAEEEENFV
The target of test [9] is Dickkopf-related protein 1 (Homo sapiens) (UniProt O94907). The test is described as follows: small molecules binding DKK1 protein – biochemical, small-molecule microarray, 635 nm fluorescence scan, primary screen (AID 1106).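 Also: score merges emission near 667 nm with signal to noise over three replicate slides.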 As to conditions: higher = more signal.
Dickkopf-related protein 1 (Homo sapiens), sequence (O94907 whole entry, looked up): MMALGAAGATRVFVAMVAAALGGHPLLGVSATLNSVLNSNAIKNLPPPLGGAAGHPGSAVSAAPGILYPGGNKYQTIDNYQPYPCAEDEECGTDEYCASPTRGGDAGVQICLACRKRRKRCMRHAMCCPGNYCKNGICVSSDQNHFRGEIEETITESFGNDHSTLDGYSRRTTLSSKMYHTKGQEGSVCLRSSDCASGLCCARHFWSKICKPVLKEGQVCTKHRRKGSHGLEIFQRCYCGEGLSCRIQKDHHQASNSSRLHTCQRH
Test [10] deals with Inhibin beta A chain (activin A). Put plainly: small molecules binding activin A – biochemical, small-molecule microarray, 635 nm fluorescence scan, primary screen (AID 1107).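 Also: mouse activin A protein probed at 4.33 µg/mL on printed slides; score merges bound-protein fluorescence near 667 nm with spot signal-to-noise.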 As to conditions: INHBA, higher = more signal.

Activity calls are given as the source filed them.

The record followed here is PubChem BioAssay.

Epidermal growth factor receptor (Homo sapiens), sequence (P00533 whole entry, looked up): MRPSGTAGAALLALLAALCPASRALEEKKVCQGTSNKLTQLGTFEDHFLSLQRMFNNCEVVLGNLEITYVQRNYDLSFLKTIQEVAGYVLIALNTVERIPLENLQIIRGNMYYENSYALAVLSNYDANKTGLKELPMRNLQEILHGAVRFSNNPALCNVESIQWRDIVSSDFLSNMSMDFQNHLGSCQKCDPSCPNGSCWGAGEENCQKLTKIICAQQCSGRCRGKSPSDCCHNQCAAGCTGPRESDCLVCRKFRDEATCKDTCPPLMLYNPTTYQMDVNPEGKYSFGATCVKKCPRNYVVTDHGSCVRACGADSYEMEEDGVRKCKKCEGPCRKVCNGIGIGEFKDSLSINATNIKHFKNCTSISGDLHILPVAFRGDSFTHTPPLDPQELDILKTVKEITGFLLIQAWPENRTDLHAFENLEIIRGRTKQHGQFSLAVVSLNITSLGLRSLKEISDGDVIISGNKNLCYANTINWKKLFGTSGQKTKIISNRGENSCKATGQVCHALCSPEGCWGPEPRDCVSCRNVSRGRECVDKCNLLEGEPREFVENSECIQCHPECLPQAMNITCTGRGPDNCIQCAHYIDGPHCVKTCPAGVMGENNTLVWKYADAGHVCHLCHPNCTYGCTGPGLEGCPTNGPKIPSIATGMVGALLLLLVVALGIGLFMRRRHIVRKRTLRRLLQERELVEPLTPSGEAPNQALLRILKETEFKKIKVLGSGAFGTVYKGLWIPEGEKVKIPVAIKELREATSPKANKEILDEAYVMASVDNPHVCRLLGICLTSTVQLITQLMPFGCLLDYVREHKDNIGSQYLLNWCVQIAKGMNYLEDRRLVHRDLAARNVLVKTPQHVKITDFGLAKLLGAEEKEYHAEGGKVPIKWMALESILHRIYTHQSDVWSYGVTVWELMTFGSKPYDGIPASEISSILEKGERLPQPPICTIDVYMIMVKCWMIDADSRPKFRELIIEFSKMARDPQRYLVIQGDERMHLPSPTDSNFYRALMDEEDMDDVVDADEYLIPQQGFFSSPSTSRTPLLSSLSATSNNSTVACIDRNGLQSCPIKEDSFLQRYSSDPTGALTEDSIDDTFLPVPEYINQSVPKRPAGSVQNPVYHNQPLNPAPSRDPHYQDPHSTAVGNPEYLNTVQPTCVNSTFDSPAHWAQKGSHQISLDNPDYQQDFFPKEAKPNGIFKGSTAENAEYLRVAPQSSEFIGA
Fibroblast growth factor 10 (Homo sapiens), sequence (O15520 whole entry, looked up): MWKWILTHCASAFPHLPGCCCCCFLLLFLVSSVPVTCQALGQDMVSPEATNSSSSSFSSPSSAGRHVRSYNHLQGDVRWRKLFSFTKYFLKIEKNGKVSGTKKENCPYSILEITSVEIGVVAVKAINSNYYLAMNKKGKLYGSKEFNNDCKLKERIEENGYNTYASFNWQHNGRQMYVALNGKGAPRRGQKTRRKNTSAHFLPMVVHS

For `CCCC[C@@H]1C[C@H]1[C@@H](NC(=O)c1cccnc1)c1ccc(-c2ccccc2)cc1`, the composite z-score in [1] is 0.0651; in test [2] it was -0.161; in test [3], 0.993; in test [5], -1.19; in test [6], -1.2; in test [7], -1.46. Further, the composite z-score in [8] was -1.01; in test [9], -1.44; in [10], 0.936. Besides, in test [4], the z-score was -4.22 (inactive).

Regarding `C=CCNC(=O)[C@@H]1[C@H]2C(=O)O[C@H](c3ccccc3)[C@H](c3ccccc3)N2[C@H](c2ccc(OCCO)cc2)[C@@]12C(=O)N(C(=O)OCCOC)c1ccc(C#CC3=CCCCC3)cc12`, the composite z-score was 1.11 in test [1]; 0.331 in [2]; -0.112 in [3]; 0.957 in test [5]; 1.28 in [6]; 0.552 in test [7]. In addition, the composite z-score in [8] is 1.06; in [9], 0.44; in test [10] it was 0.726. For the same compound, the z-score in [4] is -0.57 (inactive).

On to `COc1ccc(NN2C(C(O)c3ccccn3)C=CC3C(=O)N(C4CCCCC4)C(=O)C32)cc1` (stereo not given), for which the composite z-score in [1] worked out at 1.31; in [2] it was 0.2; in test [3] it was 0.862; in test [5], 0.962; in [6], 1.25; in test [7] it was 0.224. Besides, the composite z-score in [8] was 1.16; in test [9], -0.39; in test [10], 0.627. Moreover, the z-score in [4] is -1.44 (inactive).

In the case of `CCCCC(CC)C(O)C1C=CC2C(=O)N(c3ccccc3)C(=O)C2N1Nc1ccc([N+](=O)[O-])cc1` (stereo not given), the composite z-score in test [1] was 1.31; in test [2], 0.68; in [3] it was 0.457; in test [5], 1.01; in [6], 1.34; in test [7], 0.444. Besides, the composite z-score in test [8] is 1.34; in [9], 0.155; in [10], 0.532. In addition, in [4], the z-score was 0.63 (inactive).

As for `COC(=O)[C@@]1(Cc2ccccc2)[C@H]2c3cc(C(=O)N4CCCC4)n(C[C@H](O)CO)c3C[C@H]2CN1C(=O)c1ccccc1`, the composite z-score in [1] is 1.06; in [2] it was 0.571; in test [3], 1.01; in test [5], -0.209; in test [6] it was -0.0288; in test [7] it was -0.455. In addition, the composite z-score in test [8] was 0.0783; in test [9] it was -1.11; in [10] it was 0.956. For the same compound, in [4], the z-score was 0.797 (inactive).

Regarding `O=C1OC[C@@H](c2ccccc2)N2CC(/C=C/c3ccccc3)=CC12` (stereo not given in full), the composite z-score in test [1] was -0.0726; in test [2], -0.144; in test [3], 0.537; in [5], -0.529; in [6], -0.511; in test [7] it was -2.06. In addition, the values for the composite z-score in [8], in test [9] and in [10] were -1.16, -1.15 and 0.0575, respectively. Moreover, the z-score in test [4] is -0.521 (inactive).

Regarding `COc1ccc(CCNC(=O)[C@@]2(Sc3ccc(C)cc3)CC(=O)N(Cc3cc(C(F)(F)F)cc(C(F)(F)F)c3)[C@@H]2c2ccc(CO)cc2I)cc1`, the composite z-score in test [1] is 1.15; in test [2] it was 0.277; in test [3] it was 0.901; in test [5], -0.447; in test [6], -0.223; in test [7], -1.06. The composite z-score in test [8] is -0.0666; in [9], -0.744; in test [10] it was 0.533. The z-score in test [4] is -0.871 (inactive).

As for `O=C1c2ccccc2[C@@]2(Cc3ccccc3N(C3CC3)C2=O)[C@H](c2ccc(CO)cc2)N1C1CCCCC1`, the composite z-score is -1.5 in test [1]; 0.16 in test [2]; 0.615 in [3]; -0.364 in test [5]; -0.492 in [6]; -0.412 in test [7]. In addition, the composite z-score in test [8] is -0.558; in test [9], -0.526; in test [10], 0.5. The z-score in test [4] is -0.402 (inactive).

With `[N-]=[N+]=NCc1ccccc1C[C@]1(C(=O)NCC(O)CO)N=C(c2ccc(OCCCO)cc2)O[C@H]1c1ccccc1CN=[N+]=[N-]` (stereo not given in full), the composite z-score in test [1] is 0.425; in [2] it was 0.384; in test [3] it was 0.953; in test [5], 1.08; in [6], 1.15; in [7], -0.154. The composite z-score was -0.392 in test [8], -0.749 in [9] and 0.387 in test [10]. For the same compound, the z-score in test [4] was -0.47 (inactive).

As to `CC=CC(O)C1C=CC2C(=O)N(C)C(=O)C2N1Nc1ccc([N+](=O)[O-])cc1[N+](=O)[O-]` (stereo not given), the composite z-score in [1] was 1.1; in test [2], 0.121; in test [3], 0.636; in test [5] it was -0.49; in test [6], -1.06; in [7], -0.898. Also, the composite z-score was -0.79 in test [8], -0.232 in test [9] and 1.11 in [10]. Also, in test [4], the z-score is 0.607 (inactive).

For `O=C(N1CCCCC1)[C@@]1(Cc2ccccc2)COC(c2ccc(OCCCO)cc2)=N1`, the composite z-score in [1] was 1.48; in test [2], 1.11; in [3] it was 1.25; in test [5], 1.44; in [6], 0.705; in test [7] it was -0.153. Besides, the results for the composite z-score in test [8], in test [9] and in [10] were 0.12, -0.275 and 0.691, respectively. The z-score in test [4] is 0.419 (inactive).

For the compound `CN1C2C=C(CCCO)C(C3C(=O)N(C(N)=O)C(=O)C32)C1c1cccs1` (stereo not given), the composite z-score is -0.254 in test [1]; 1.3 in test [2]; 0.492 in test [3]; 1.12 in test [5]; 0.386 in test [6]; -0.259 in [7]. Moreover, the composite z-score in [8] is -0.173; in test [9], 1.45; in [10], 0.418. Moreover, the z-score in test [4] was 0.359 (inactive).

On to `COCCOC(=O)N1C(=O)[C@@]2(c3cc(C#CC4=CCCCC4)ccc31)[C@H](c1ccc(O)cc1)N1[C@H](c3ccccc3)[C@H](c3ccccc3)OC(=O)[C@H]1[C@@H]2C(=O)Nc1nc2ccccc2s1`, for which the composite z-score in [1] was 1.56; in test [2], 0.663; in test [3], -0.277; in test [5], 1.33; in [6], 1.24; in test [7], 0.383. Moreover, the composite z-score stood at 1.19 in [8], 0.45 in test [9] and 0.248 in [10]. Moreover, the z-score in [4] is 0.51 (inactive).

`COCCOC(=O)N1C(=O)[C@@]2(c3cc(C#CC4(O)CCCCCC4)ccc31)[C@H](C(N)=O)[C@H]1C(=O)O[C@H](c3ccccc3)[C@H](c3ccccc3)N1[C@@H]2c1ccccc1OCCO`: the composite z-score is 1.28 in test [1]; 0.919 in [2]; -0.423 in test [3]; 1.15 in [5]; 1.3 in test [6]; 0.639 in [7]. Besides, the composite z-score is 1.16 in [8], 0.974 in test [9] and -0.505 in test [10]. In addition, the z-score in test [4] was -1.96 (inactive).

As to `Cc1ccc(S[C@]2(C(=O)NCC(F)(F)F)CC(=O)N(Cc3ccccc3)[C@@H]2c2ccc(CO)cc2)cc1`, the composite z-score in test [1] is 1.54; in [2], 0.382; in test [3], 0.767; in [5], -0.409; in test [6] it was -0.507; in test [7], -0.938. The results for the composite z-score in test [8], in test [9] and in test [10] were -0.763, -1.32 and -0.0219, respectively. In addition, the z-score in test [4] was -0.676 (inactive).

As to `CN(C)CCCCNC(=O)[C@H]1C[C@H]2C(=O)N[C@@H](CCCCN(C)C)C(=O)N2[C@H]1c1cccc(OCCO)c1`, the composite z-score in [1] is 1.12; in test [2], -0.199; in test [3] it was -0.434; in test [5], 1.21; in test [6] it was 1.29; in [7] it was 0.514. The composite z-score came to 1.11 in [8], 0.418 in [9] and 0.0714 in [10]. Further, the z-score in test [4] was -0.404 (inactive).

In the case of `Cc1ccc(S[C@]2(C(=O)NCc3ccccc3)CC(=O)N(C(C)C)[C@@H]2c2ccc(CO)cc2I)cc1`, the composite z-score in test [1] is 0.169; in test [2], 0.378; in test [3] it was 1.16; in [5] it was -0.991; in test [6], -0.687; in [7], -0.474. The composite z-score in test [8] was -1.04; in [9] it was -1.67; in test [10] it was 0.929. For the same compound, the z-score in test [4] is 0.0407 (inactive).
